Out of some 50,000 compounds screened, about 800 (1.6%) showed an effect of 50% or more. The sample as a whole holds a higher share of strong results than the screen did.
target: Bcl-2-like protein 10 (Homo sapiens) (UniProt Q9HD36); assay: Phenotype converters, Bcl-B/TR3 peptide binding displacement, primary biochemical FP (AID 1240); conditions: GST-Bcl-B / FITC-TR3 peptide fluorescence polarization; stronger effect = higher value; compound at 3.75 mg/L;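 note: 0% = Bcl-B with tracer peptide and DMSO and 100% = tracer peptide lacking Bcl-B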
Sequence (Q9HD36 whole entry, looked up): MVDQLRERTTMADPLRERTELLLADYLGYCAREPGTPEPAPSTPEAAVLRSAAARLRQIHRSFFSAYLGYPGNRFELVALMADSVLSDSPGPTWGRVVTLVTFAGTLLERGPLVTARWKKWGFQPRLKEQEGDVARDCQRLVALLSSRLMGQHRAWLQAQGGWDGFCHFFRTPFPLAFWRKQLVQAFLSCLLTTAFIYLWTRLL

Compound	displacement
Cc1ccc([N+](=O)[O-])cc1-c1ccc(/C=C2\C(=O)NC(=O)N(c3ccc(Cl)cc3)C2=O)o1	6.8%
CCOc1ccc(C(=O)Nc2ccc([N+](=O)[O-])cc2)cc1Cl	-9.7%
COC(=O)c1ccc(C(=O)OC)c(NC(=O)COc2cccc(Cl)c2)c1	1.2%
CC(=O)NCCc1c(C)n(Cc2ccccc2)c2ccccc12	20.2%
CC(=O)CCc1oc2ccc(Br)cc2c1-c1ccc(C)o1	-10.4%
O=C(COc1ccc(Cl)cc1Cl)OCc1ccccc1	-9.2%
CN1CCO/C1=C(C#N)\C=C1\Nc2ccccc2C1=O	-77.4%
CN(C)c1ccc(/C=N/NC(=O)CNC(=O)c2ccc(F)cc2)cc1	2.3%
O=C(Nc1ccc2nn(-c3ccc(Cl)cc3)nc2c1)c1ccccc1	-1.9%
O=C(/C=C/c1ccc(-c2ccccc2[N+](=O)[O-])o1)Nc1cccnc1	73.1%
O=C(c1ccc([N+](=O)[O-])cc1)N1CCN(CC2CC3C=CC2C3)CC1 (stereo not drawn)	-6.8%
O=C(NCC1CCCO1)/C(=C/c1ccc(-c2ccccc2Cl)o1)NC(=O)c1ccccc1 (stereo not drawn)	19.7%
N#C/C(=C\c1cn(CC(=O)Nc2ccccc2)c2ccccc12)C(=O)Nc1ccccc1	-36.7%
COc1ccc(CNC(=O)CN(c2c(C)n(C)n(-c3ccccc3)c2=O)S(=O)(=O)c2ccccc2)cc1	-6.2%
Cc1ccccc1OCC(=O)Nc1ccc(I)cc1Cl	9.5%
O=C(N/N=C/c1cccnc1)c1ccco1	18.4%
CCOC(=O)C1=C(O)/C(=C/c2ccc(O)cc2)SC1=Nc1ccc(Cl)cc1	104%
Cc1ccccc1OCCn1cc(/C=C2/SC(=S)N(C)C2=O)c2ccccc21	11.6%
COc1ccc(OC(C)C(=O)Nc2ccc3c(c2)OCCO3)cc1 (stereo not drawn)	-4.5%
COc1ccc(N2C(=O)NC(=O)/C(=C\c3ccc(-c4ccccc4C(=O)O)o3)C2=O)cc1	-88.8%
O=C(O)/C=C\C(=O)Nc1ccc(C(=O)c2ccccc2)cc1	3.2%
COc1ccc(C(=O)NNC(=O)c2cccc(C)c2)c(OC)c1	3.3%
O=C(Cn1cc(/C=C2/C(=O)NC(=O)N(c3ccccc3F)C2=O)c2ccccc21)Nc1ccccc1	51.1%
CCN(CC)CCNc1nc2nonc2nc1NCCN(CC)CC	-0.5%
O=C(/C=C/c1ccc(-c2ccc(Br)cc2)o1)c1ccc([N+](=O)[O-])cc1	-1.7%

Compound	displacement
CCc1ccc(-c2csc(N3N=C(c4cccs4)CC3c3ccc(F)cc3)n2)cc1 (stereo not drawn)	0.2%
CC1=C(C(=O)OC(C)C)C(c2ccccc2Cl)C2=C(CCCC2=O)N1 (stereo not drawn)	0%
O=C(N/N=C/c1cccs1)C1CC(=O)N(c2ccccc2)C1 (stereo not drawn)	25%
O=C(Nc1ccc([N+](=O)[O-])cn1)c1cc(-c2ccc(Cl)c(Cl)c2)nc2ccccc12	52.4%
CC(C)C(=O)Nc1ccc(I)cc1Cl	11.1%
COc1cc(/C=N/Nc2ncc(C)c(=O)[nH]2)cc(OC)c1O	6.6%
Cc1ccc([N+](=O)[O-])cc1-c1ccc(/C=C2/C(=O)NC(=O)N(c3ccccc3)C2=O)o1	82.8%
Cn1nnnc1SCc1ccc(F)cc1	-4%
CCOc1cc(/C=C2/SC(=S)N(CC)C2=O)cc(Br)c1OCCOc1cccc(OC)c1	92.3%
COc1cc(/C=C2\C(=O)NN(c3ccccc3)C2=O)cc(OC)c1OC	-6.6%
O=C1NC(=O)N(c2ccc(Cl)cc2)C(=O)/C1=C/c1ccsc1	-24.1%
COc1ccccc1N1C(=O)c2ccc3c4c(ccc(c24)C1=O)CC3	13.4%
COC(=O)c1cc(C(=O)Nc2ccccn2)cc([N+](=O)[O-])c1	-1.3%
O=C1/C(=C\c2ccc(-c3ccc([N+](=O)[O-])cc3Br)o2)Sc2ccccc21	-17.8%
CC(C)(C)/C(O)=C/c1nc2cc([N+](=O)[O-])ccc2[nH]c1=O	0.3%
O=C(CN1C(=O)c2ccccc2C1=O)Nc1cc(Cl)ccc1C(=O)O	-6.4%
Cc1ccc(/C=C2\SC(=S)N(c3ccc(C)c(C)c3)C2=O)o1	14.9%
COc1ccc(/C=C2\N=C(c3cccc(OC)c3)OC2=O)cc1	-1.7%
COC1=C(c2ccccc2)C(=O)c2ccccc2C1=O	-8.5%
COc1ccc(/C=C(/C#N)c2nc(-c3ccc(Br)cc3)cs2)cc1OC	101%
CCn1cc(C(=O)NN)c(=O)c2cc(Br)ccc21	20.2%
O=C(Nc1ccncc1)c1cc2c(ccc3ccccc32)oc1=O	9.6%
O=C(C1=C(O)C(=O)N(c2nncs2)C1c1ccc(Cl)cc1)c1cccs1 (stereo not drawn)	125%
CCOC(=O)C1=C(O)/C(=C/c2ccc(O)cc2)SC1=Nc1ccc([N+](=O)[O-])cc1	-9.8%
O=C1C(=O)N(c2nncs2)C(c2cccc(Br)c2)/C1=C(\O)c1ccc(F)cc1 (stereo not drawn)	16.6%

Compound	displacement
N#C/C(=C\c1ccc(-c2ccc3c(c2)COC3=O)o1)C(N)=O	-10.4%
CC(=O)NCCN=Cc1c(O)[nH]c2ccccc12	14%
Oc1ccccc1C=Nc1ccc2c(c1)ncn2-c1ccccc1	15.5%
Cc1ccc(S(=O)(=O)Nc2cc(C(C(=O)OC(C)C)C(=O)C(F)(F)F)c(O)c3ccccc23)cc1 (stereo not drawn)	-5.6%
COC(=O)c1ccc(C(=O)OC)c(NC(=O)Cc2ccccc2[N+](=O)[O-])c1	14.7%
O=C(NC(=S)NC1CCSC1=O)c1ccco1 (stereo not drawn)	1%
COc1ccc(N2C(=O)NC(=O)/C(=C/c3ccc(OCCOc4ccc(C)cc4)c(OC)c3)C2=O)cc1	12.8%
CCOC(=O)C1=C(O)/C(=C/c2ccc(N(C)C)cc2)SC1=Nc1ccc(F)cc1	142%
COc1ccccc1C(=O)Nc1nnc(C(C)(C)C)s1	-11.4%
Cc1cc(NS(=O)(=O)c2ccc(NC(=O)C(Cl)(Cl)Cl)cc2)nc(C)n1	1.3%
CC(=O)n1cc(Nc2ccccc2C(=O)O)c2ccccc21	-3%
COc1ccc(C2C(C(=O)OC(C)C)=C(C)N=c3s/c(=C/c4c[nH]c5ccccc45)c(=O)n32)cc1 (stereo not drawn)	99.1%
O=C1NC(=O)N(c2ccc(Cl)cc2)C(=O)/C1=C/c1ccc(O)c(Br)c1	-8.4%
N#C/C(=C/C=C/c1ccco1)C(=O)Nc1cccc(Br)c1	59.3%
CC(C)(C)c1cc(C(=O)N/N=C\c2ccc(Cl)cc2)n[nH]1	-5.3%
COc1cc(C(=O)N2CCN(Cc3cccc(Oc4ccccc4)c3)CC2)cc(OC)c1OC	132%
O=C1OC(c2ccc(Br)cc2)=C/C1=C\C=C\c1ccccc1	-8.3%
Cn1c(/C=C/c2ccc3c(c2)OCO3)nc2ccccc2c1=O	1.3%
CCCC(C)NC(=O)c1ccc(Cl)c([N+](=O)[O-])c1 (stereo not drawn)	-0.1%
O=C(O)c1cccc(N(CCO)CCO)c1	6%
CCOc1cc(C=C2C(=O)NC(=O)NC2=O)ccc1OCc1c(C)no[n+]1[O-]	108%
O=C(O)CCCN1C(=O)/C(=C\c2cccc(O)c2)SC1=S	0.6%
CC(=O)c1ccc(NC(=O)c2ccc(-c3ccc(Cl)cc3Cl)o2)cc1	-1.3%
c1ccc(-n2ncnc2-c2ccc3c(c2)OCO3)cc1	4.4%
CCN(CC)c1ccc(/C=N/NS(C)(=O)=O)cc1	7.3%

Compound	displacement
Cc1cc(/C=C2\C(=O)NC(=O)N(c3ccc4c(c3)OCO4)C2=O)c(C)n1-c1cccnc1	136%
Clc1ccccc1COc1cccc(/C=N/Nc2nc(N3CCOCC3)nc(N3CCOCC3)n2)c1	2.6%
COc1ccccc1/C=C1\SC(=S)N(C2CCS(=O)(=O)C2)C1=O (stereo not drawn)	137%
CS(=O)(=O)N(CC(=O)NCc1ccncc1)c1ccc(Oc2ccccc2)cc1	10.2%
COc1cc2c(C)nc3c(cnn3-c3ccccc3)c2cc1OC	-5.8%
COC(=O)C1=C(C)N(c2ccccc2)/C(=C\c2ccc(OCC(=O)Nc3ccccc3OC)cc2)C1=O	55.5%
O=C1OC(Nc2ncccn2)(c2ccccc2)c2ccccc21 (stereo not drawn)	-7.3%
Cc1oc2ccc(OCc3ccccc3Cl)cc2c1C(=O)O	5.8%
O=c1/c(=C\c2ccccc2OS(=O)(=O)c2ccc3ccccc3c2)sc2nc3ccccc3n12	4.6%
O=C(/C=C/c1ccc(-c2ccc(Cl)cc2Cl)o1)Nc1ccc(N2CCOCC2)cc1	83%
CCCN=C(C)c1c(C)[nH]n(-c2nc3ccccc3s2)c1=O	68.8%
Cc1ccc(-c2ccc(C=C3C(=O)NC(=O)NC3=O)o2)c(Br)c1	-9.6%
O=C1NC(=O)N(c2ccccc2)C(=O)/C1=C\c1ccc(-c2ccc(F)cc2)o1	137%
CCc1ccc(-n2c(C)cc(/C=C3/SC(=S)NC3=O)c2C)cc1	63%
COc1cc(/C=N/NC(N)=O)ccc1OCC(=O)N1CCCCC1	-4.4%
COCCOC(=O)c1ccc(NC(=O)COc2cccc(C)c2C)cc1	1.9%
COc1ccc(N2C(=O)NC(=O)/C(=C/c3ccc(I)o3)C2=O)cc1	3.6%
Nc1c(C(=O)c2ccc(Cl)cc2)sc2nc(-c3ccccc3)ccc12	-3.6%
O=S(=O)(Nc1nc2ccccc2nc1Nc1ccccc1)c1ccccc1	16.9%
O=C(Cn1c2ccccc2c(=O)c2ccccc21)N/N=C/c1cc([N+](=O)[O-])ccc1N1CCCCC1	-6.8%
O=C1NC(=Nc2ccc(O)cc2)S/C1=C\c1ccc(F)cc1	7.7%
COc1ccccc1C(=O)N1CCN(Cc2ccccc2[N+](=O)[O-])CC1	1.5%
COc1ccc(-c2nn(-c3ccccc3)cc2/C=C2\N=C(c3ccccc3)OC2=O)cc1[N+](=O)[O-]	93.8%
